Data reported in publication PMC4552634, “A New Set of Chemical Starting Points with Plasmodium falciparum Transmission-Blocking Potential for Antimalarial Drug Discovery” (PLoS ONE, 2015).
Screen size: about 13,000 compounds; about 3,200 (25%) showed an effect of 50% or more. This is one part of the list.

system: P. falciparum stage V gametocytes; design: BacTiter-Glo ATP luminescence viability of purified stage V gametocytes in 384-well plates, per cent inhibition versus DMSO; settings: 48 h, 5 µM; inhibitor

Point of comparison: `COc1cccc(NC(=O)Nc2cc(-c3ccc4[nH]ncc4c3)cc3c2CNC3=O)c1` [TCMDC-133475], “% Inhibition” value 14.15%. Against it:
- O=C(CN1C(=O)CC1S(=O)(=O)Cc1ccco1)NCCCCCCc1ccc(F)cc1 (stereo not shown) [TCMDC-139032] — higher, 21.56%
- COc1cccc(C(C)(C)NC[C@@H](O)[C@H](Cc2ccccc2)NC(=O)c2cc(C3CCCC3)cc(N3CCCCS3(=O)=O)c2F)c1 [TCMDC-135510] — higher, 45.23%
- CCN(CC)CCN(Cc1ccc(-c2ccc(C(F)(F)F)cc2)cc1)C(=O)Cn1c(CCc2cc(F)cc(F)c2F)nc(=O)c2ccccc21 [TCMDC-140955] — higher, 88.67%
- CCN(CC)CCN(Cc1ccc(-c2ccc(C(F)(F)F)cc2)cc1)C(=O)Cn1c(CCc2c(F)cc(F)cc2F)nc(=O)c2ccccc21 [TCMDC-140967] — higher, 61.03%
- CCN(CC)CCN(Cc1ccc(-c2ccc(C(F)(F)F)cc2)cc1)C(=O)Cn1c(CCc2c(F)ccc(F)c2F)nc(=O)c2ccccc21 [TCMDC-140953] — higher, 67.68%
- CCN(CC)CCN(Cc1ccc(-c2ccc(C(F)(F)F)cc2)cc1)C(=O)Cn1c(CCc2c(F)cccc2F)nc(=O)c2ccccc21 [TCMDC-140950] — higher, 87.94%
- CC(CCCCOCCc1ccccc1)NCC(O)c1cc(Cl)c(N)c(Cl)c1 (stereo not shown) [TCMDC-132072] — higher, 16.2%
- Cc1ccc(-c2nnc(Nc3ccc(C(=O)N4CCCCC4)cc3)c3ccccc23)cc1S(=O)(=O)NCC1CCCO1 (stereo not shown) [TCMDC-125618] — higher, 37.21%
- COc1ccc2nccc([C@@H](O)CN3CCC(NCc4cc5cccc(OC)c5o4)CC3)c2c1 [TCMDC-140683] — lower, -7.327%
- O[C@@H](c1cc(C(F)(F)F)nc2c(C(F)(F)F)cccc12)[C@H]1CCCCN1 [TCMDC-124288] — higher, 25.8%
- Cc1ccc(F)cc1S(=O)(=O)N1CCCCC(c2ccc(C(F)(F)F)cc2)=N1 [TCMDC-134531] — lower, -12.63%
- O=C(Nc1ccc(Cl)cc1C(=O)Nc1cccc(F)c1)c1ccc([N+](=O)[O-])cc1 [TCMDC-123788] — lower, -68.85%
- CCC(C)CNC(=O)CN1CN(c2ccccc2)C2(CCN(C(=O)c3ccc(Br)cc3)CC2)C1=O (stereo not shown) [TCMDC-125167] — lower, -9.167%
- Cc1ccc(NC(=O)c2ccc3ncccc3c2)cc1OC1CCN(C(C)C)C1 (stereo not shown) [TCMDC-133739] — higher, 24.97%
- COc1ccc2nccc([C@@H](O)CN3CCC(NCCOc4ccccc4C#N)CC3)c2c1 [TCMDC-140712] — lower, 9.495%
- Nc1ccc2nc(C=Cc3ccccc3)[nH]c2c1 [TCMDC-124430] — higher, 29.38%
- COc1ccc2nc(/C=C/c3cccc4ccc(C)nc34)[nH]c2c1 [TCMDC-138821] — lower, -26.73%
- Cc1ccc2nc(/C=C/c3cccc4cc[nH]c34)[nH]c2c1 [TCMDC-138896] — higher, 83.23%
- COc1ccc2c(c1)CC(CNC[C@H](O)c1cccc(Cl)c1)CC2 (stereo partly shown) [TCMDC-131994] — lower, -12.5%
- CN(C)CCOc1ccc2c(c1)CN(C)CC2c1ccccc1 (stereo not shown) [TCMDC-131410] — lower, 7.627%
- Cc1nc(-c2nc(NCc3ccncc3)ncc2-c2ccsc2)sc1C [TCMDC-125359] — higher, 15.84%
- Cc1nc(-c2nc(NCCc3cnccn3)ncc2-c2ccsc2)sc1C [TCMDC-125363] — higher, 69.56%
- Cc1nc(-c2nc(NCc3ccccn3)ncc2-c2ccsc2)sc1C [TCMDC-125360] — higher, 31.08%
- Cc1nc(-c2nc(NCCc3c(C)noc3C)ncc2-c2ccsc2)sc1C [TCMDC-125357] — higher, 20.64%
- COCCN(CCOC)c1ncc(-c2ccsc2)c(-c2nc(C)c(C)s2)n1 [TCMDC-125355] — higher, 81.41%
- Cc1nc(-c2nc(N3CCOCC3)ncc2-c2ccsc2)sc1C [TCMDC-125356] — lower, 0.6256%
- CN(C)CCOc1ccc2[nH]c(-c3cccc(OCc4ccccc4)c3)nc2c1C#N [TCMDC-133765] — lower, 4.095%
- COc1cc(C(=O)Nc2cccc(-c3cn4cccc(C)c4n3)c2)cc(OC)c1OC [TCMDC-123644] — higher, 23.2%
- CCC1N=C(N)N=C(N)N1OCc1cccc2ccccc12 (stereo not shown) [TCMDC-131592] — higher, 22.21%
- COc1ccc(CCNCCCCCCNCCc2ccccc2Cl)cc1OC [TCMDC-131273] — higher, 87.94%
- COc1ccc(CCNCCCCCCNCCc2ccc(Cl)c3ccccc23)cc1OC [TCMDC-131270] — higher, 116.7%
- COc1c(CCNCCCCNCCc2cc(Cl)c3ccccc3c2OC)cc(Cl)c2ccccc12 [TCMDC-137869] — higher, 105.2%
- COc1cc2ncnc(NCCc3ccccc3Cl)c2cc1OC [TCMDC-139495] — lower, 5.438%
- CCCCNCc1cc(Cl)c2ccccc2c1O [TCMDC-137599] — higher, 77.6%
- COc1ccc(CCNc2nc(SCc3ccccc3Cl)nc3ccccc23)cc1OC [TCMDC-125569] — higher, 33.86%
- COc1c(CNCCCCCCNCc2cc(Cl)c3ccccc3c2OC)cc(Cl)c2ccccc12 [TCMDC-137958] — higher, 32.17%
- CCN(CC)CCCN(C(=O)Nc1c(Cl)cncc1Cl)c1nc(-c2ccc(F)cc2)cs1 [TCMDC-136666] — lower, -35.52%
- O=C(Cc1ccc(NC(=O)c2ccc(O)c(-c3ccc(Cl)c(Cl)c3)c2)cc1)NCCN1CCCCC1 [TCMDC-140861] — lower, -19.27%
- O=C(Nc1cccc2ccccc12)N1CCC(NS(=O)(=O)c2cccc(C(F)(F)F)c2)CC1 [TCMDC-139437] — lower, -43.48%
- Cn1c(N)c(N=O)c(=O)[nH]c1=O [TCMDC-123469] — lower, -4.943%
- CC1CN(Cc2ccc(C#N)cc2)CCN1c1ccc(NC(=O)c2cccs2)cc1 (stereo not shown) [TCMDC-134949] — lower, -2.454%
- Cc1nnnn1-c1ccc(C(=O)N2CCC3(CC2)CN(Cc2ccc(Cl)c(Cl)c2)C(=O)O3)cc1 [TCMDC-141691] — lower, -63.06%
- O=C(Nc1ccc(CCNCCCc2ccccc2)cc1)Nc1ccc(Cl)c(Cl)c1 [TCMDC-140703] — higher, 18.38%
- O=C(CCCCCNC(=O)c1ccc(O)c(-c2ccc(Cl)c(Cl)c2)c1)NCCc1ccc(Cl)c(Cl)c1 [TCMDC-140870] — lower, 6.745%
- Oc1ccc(CCNCCCCCCNCCc2ccc(Cl)c3ccccc23)cc1O [TCMDC-131271] — higher, 123.4%
